The list is not random: actives were taken first. Their share in the collection is about 3.6%.
Mtb FBA inh = Mtb fructose-bisphosphate aldolase inhibition | purified M. tuberculosis FBA, fluorescence read-out | AID 588726 | inhibition, % at 1 µM | 360,000 compounds, 2.3% hits;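 further: 0% = vehicle and 100% = reference inhibitor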
Target sequence (P9WQA3 whole entry, looked up): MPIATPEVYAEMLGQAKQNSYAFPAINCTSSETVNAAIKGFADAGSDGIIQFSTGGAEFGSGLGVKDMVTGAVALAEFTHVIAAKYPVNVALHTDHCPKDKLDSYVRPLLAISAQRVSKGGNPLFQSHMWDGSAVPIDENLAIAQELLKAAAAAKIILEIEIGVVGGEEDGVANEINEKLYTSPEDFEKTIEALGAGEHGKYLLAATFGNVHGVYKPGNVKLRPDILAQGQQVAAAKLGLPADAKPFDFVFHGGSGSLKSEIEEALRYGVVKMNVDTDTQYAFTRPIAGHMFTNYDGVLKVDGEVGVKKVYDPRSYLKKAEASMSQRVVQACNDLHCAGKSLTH
Mtb hypoxia inh = reduces hypoxia-regulated biosensor signal in M. tuberculosis; M. tuberculosis hypoxia-regulated fluorescent reporter, fluorescence; fluorescence inhibition, % (test concentration not listed); 300,000 compounds, 0.1% hits; AID 1159583; in the data active means fluorescence inhibition mostly above about 23%, no sharp cut-off; inactive means mostly below about 17%
GDH-TPI counter-1 = inhibits GDH-TPI coupling enzymes, artifact for Mtb FBA screen; GDH-TPI coupled enzyme counterscreen, NADH absorbance; inhibition, % at 4.8 µM; 360,000 compounds, 1.2% hits; AID 588335; in the data active means inhibition above about 30%;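 further: 0% = DMSO wells and 100% = wells lacking the enzyme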
DUSP3 inh = blocks human VHR1 dual specificity phosphatase | P51452 | recombinant VHR phosphatase, pNPP absorbance | inhibition, % at 13.3 µM | 290,000 compounds, 0.52% hits | AID 1654; in the data active means inhibition above about 50%
Target sequence (P51452 whole entry, looked up): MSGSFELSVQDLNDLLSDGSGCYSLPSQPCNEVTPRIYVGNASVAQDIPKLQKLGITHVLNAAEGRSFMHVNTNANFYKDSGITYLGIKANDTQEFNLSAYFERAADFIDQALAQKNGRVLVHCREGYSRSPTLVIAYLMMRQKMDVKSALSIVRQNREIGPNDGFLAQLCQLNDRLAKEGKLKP
Mtb bLac sens = beta-lactam sensitization of Mtb H37Rv | AID 434955 | 330,000 compounds, 0.27% hits | M. tuberculosis H37Rv growth with meropenem, percent inhibition | inhibition, % at 25 µM; call rule not given here;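 further: growth measured after seven days incubation then overnight dye step; 0% = bacteria only wells and 100% = bacteria with antibiotic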
Mtb FBA inh conf = confirmation of M. tuberculosis fructose-bisphosphate aldolase inhibitors. 5,600 compounds, 78% hits. inhibition, % at 1 µM. purified M. tuberculosis FBA, fluorescence read-out. shares compounds with Mtb FBA inh;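 further: 0% = vehicle wells and 100% = reference inhibitor wells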
GDH-TPI counter-2 = counter-screen for M. tuberculosis FBA inhibitors: GDH-TPI coupled enzyme inhibition. shares compounds with Mtb FBA inh. GDH-TPI coupled enzyme counterscreen, fluorescence. inhibition, % at 1 µM. 5,600 compounds, 81% hits. AID 652141; in the data active means inhibition above about 10%
GDH-TPI dose = inhibits GDH-TPI coupling enzymes in dose response. shares compounds with Mtb FBA inh. GDH-TPI coupled enzyme assay, fluorescence, artifact counterscreen. IC50, µM. 170 compounds, 79% hits; call rule not given here
Numbers without * were called inactive; ? = inconclusive; / = no result shown; + = active, no number. Unless noted, no stated cut-off is given here; in the data, active means inhibition above about 27%; inactive means the rest.

SMILES	Mtb FBA inh	Mtb hypoxia inh	GDH-TPI counter-1	DUSP3 inh	Mtb bLac sens	Mtb FBA inh conf	GDH-TPI counter-2	others
Cc1ccc(C)c(S(=O)(=O)Nc2ccccc2C(=O)Nc2ccc(S(=O)(=O)Nc3ncccn3)cc2)c1	106.5*	7.0	-1.6	5.4	11.6	+	+
COCCNC(=O)C1(C)CCN(C(=O)c2ccc(F)c(C)c2)C1 (stereo not given)	2.3	/	5.6	/	/	/	/
Cc1cccc(C2Nc3ccccc3C(=O)N2CCc2ccccc2)n1 (stereo not given)	73.4*	6.8	18.4	11.8	-4.2	+	+
Oc1ccc(-c2nc3ccccc3s2)c(O)c1	37.0*	11.7	25.2	-10.3	89.6	106.1*	84.3*
Cc1csc(CN(C)C(=O)C2CCC(=O)N(Cc3ccc(Cl)cc3)C2)n1 (stereo not given)	-2.5	7.6	5.0	-12.9	2.7	/	/
CC(OC(=O)c1ccccc1NCCO)C(=O)NCC(=O)Nc1ccc(F)c(F)c1F (stereo not given)	90.7*	0.8	0.0	19.2	-24.1	127.8*	97.1*
CCCCn1c(N)c(Sc2ccccc2)c(=O)[nH]c1=O	-7.7	15.2	-1.9	18.7	3.1	/	/
CC(=O)Nc1cccc(C(C)=NNC(=O)c2ccc(Cn3nc([N+](=O)[O-])c(Cl)c3C)o2)c1	/	3.6	/	/	/	/	/
O=C(NN=Cc1ccc2c(c1)OCO2)c1cc2ccccc2o1	/	-2.7	/	/	/	/	/
COc1ccc(/C=C(\NC(=O)c2ccccc2)C(=O)NN=Cc2ccncc2)cc1	/	18.3	/	/	/	/	/
CN(CC(=O)Nc1cccc(F)c1)C(=O)c1cc(-c2ccco2)nc2ccccc12	75.0*	4.8	11.3	/	-0.9	+	169.6*
CC(C)CC(CO)Nc1nc(N(C)c2cccc(Cl)c2)c2ncn(C(C)C)c2n1 (stereo not given)	/	9.2	/	/	/	/	/
CC(C)c1ccc(OCCCCN2CCCCC2)cc1	97.6*	11.5	-0.6	10.0	-4.2	129.8*	106.1*
CN(C)CCNC(=O)c1cccn(Cc2cc(C(F)(F)F)cc(C(F)(F)F)c2)c1=O	61.5*	8.2	12.3	9.4	-1.6	1.9	-2.1
NCCCNC(=O)c1ccc(C=NO)nc1	/	16.4	/	/	/	/	/
Oc1ccc(Br)cc1C=Nc1ccc2c3c(cccc13)CC2	38.4*	2.4	5.9	2.6	8.6	+	+
[O-]/C(=C(\C(=S)Nc1cccc2ccccc12)[n+]1cccc(CO)c1)c1ccc(Cl)s1	31.1*	-2.3	3.1	6.3	/	151.0*	129.0*
CC(=O)OC(C)(C)C1Cc2cc3ccc(=O)oc3cc2O1 (stereo not given)	104.1*	-1.8	10.3	-11.9	-0.6	0.3	-1.5
CCc1ccc(-c2cc(C(=O)NN3CCOCC3)c3ccccc3n2)s1	89.4*	0.7	9.5	66.5	-9.4	43.5*	34.9*
CCOC(=O)C1C2COc3ccc(Br)cc3C2N2C(=O)CN(Cc3ccccc3)C(=O)[C@@]12C (stereo not given in full)	/	11.2	/	/	/	/	/
CCN(CC)CCNC(=O)c1cc2c(-c3cccc(OC)c3)nn(C)c2s1	60.4*	9.1	22.8	23.6	-1.2	173.0*	128.6*
C/C=C(\C)C(=O)OC(C)(C)[C@H]1Cc2cc3ccc(=O)oc3cc2O1	93.5*	-6.9	5.9	23.9	-1.5	+	+
COc1ccc(C(=O)NN=Cc2cc(Br)ccc2O)cc1OC	/	9.0	/	/	/	/	/
C/C(C=NNC(=O)CSc1nc(C)cc(C)n1)=C\c1ccccc1	/	15.3	/	/	/	/	/
C=C(C)Cn1c2ccc(NC(=S)NCc3ccccc3F)cc2c(=O)n1C	36.0*	/	0.4	/	/	147.8*	105.8*
SMILES	Mtb FBA inh	Mtb hypoxia inh	GDH-TPI counter-1	DUSP3 inh	Mtb bLac sens	Mtb FBA inh conf	GDH-TPI counter-2	others
O=C(NN=Cc1ccccn1)c1cc(-c2ccc3ccccc3c2)n[nH]1	/	8.0	/	/	/	/	/
Cc1c(O)ccc2c(CC(=O)N[C@@H](Cc3ccc(O)cc3)C(=O)O)cc(=O)oc12	94.3*	-0.9	21.3	1.6	-0.2	15.1	2.4	GDH-TPI dose=1.77*
C[C@@H](C(=O)NCCc1ccccc1F)N1C(=O)N2CCc3c([nH]c4ccccc34)[C@@]2(C)C1=O	31.8*	/	-3.9	16.6	-7.3	+	188.2*
N#Cc1nc(-c2ccco2)oc1NCCCN1CCOCC1	56.1*	3.6	19.2	11.3	-7.4	+	+
C=CC1c2cc(C)ccc2N(S(=O)(=O)c2ccc(C)cc2)C(c2ccc(OC(C)=O)cc2)C1(C#N)C#N (stereo not given)	/	8.1	/	/	/	/	/
c1ccc2c(c1)nc(N1CCOCC1)c1c3ccccc3[nH]c21	31.3*	3.2	-1.4	-10.9	94.1	62.0*	62.8*
COC(=O)Nc1nnc(-c2ccccc2OC)s1	66.5*	14.6	3.4	24.6	5.0	11.1	-2.9	GDH-TPI dose=3.2*
CC(C)n1ncc2c(C(=O)NCc3cccnc3)cc(C3CC3)nc21	53.6*	/	9.3	/	/	+	+
CC(Oc1ccc(Cl)cc1Cl)C(=O)NCc1ccncc1 (stereo not given)	0.2	6.5	7.7	-8.2	44.2	/	/
Cc1ccc(C2CC=C(C(=O)O)CN2S(=O)(=O)c2ccccc2C)cc1 (stereo not given)	/	-0.1	/	/	/	/	/
O=c1c2c(nc3c(-c4ccc(Cl)cc4)c[nH]n13)CCC2	44.1*	-1.2	5.1	25.9	?	31.9*	27.6*
Cc1noc(C)c1NC(=O)Nc1ccc2c(c1)CC(=O)N(C(C)CO)CC(C)C(CN(C)C(=O)Nc1cccc3ccccc13)O2 (stereo not given)	/	15.0	/	/	/	/	/
c1ccc(-c2cn3c(n2)-c2ccccc2C3)cc1	47.7*	7.7	-1.4	-8.9	0.1	131.7*	105.9*
CCCSc1nnc(NC(=O)CSc2sc3c(O)cc(=O)[nH]c3c2C#N)s1	92.7*	2.0	-3.1	24.8	-6.8	12.0	-1.1	GDH-TPI dose=>10
O=C(COc1ccc2ccc(=O)oc2c1)OCc1ccccc1	11.3	-5.5	7.2	10.6	77.7	/	/
CN1c2cccc3cccc(c23)N(C)C1c1cccs1	-1.4	23.8	12.7	21.3	-11.1	/	/
Nc1nc2ccc(O)cc2s1	4.9	/	2.4	-24.4	-5.2	/	/
Cc1cccc(NC(=S)Nc2cccc3ccccc23)c1	46.5*	7.9	12.3	18.7	-4.9	143.4*	111.7*
O=C(N/N=C/c1ccc(-c2ccc(Br)cc2)o1)c1ccc2c(c1)OCO2	5.9	/	18.3	24.4	97.9	/	/
C=CCNC(=O)C(C#N)=Cc1c(N(Cc2ccccc2)Cc2ccccc2)nc2ccccn2c1=O	/	-4.5	/	/	/	/	/
CCCC1C[C@@]1(CCC)C(NP(=O)(c1ccccc1)c1ccccc1)c1ccc(C(=O)OC)cc1 (stereo not given in full)	/	5.7	/	/	/	/	/
COC(=O)C1=C(c2ccc(C(C)=O)cc2)CC2CCC1N2C(=O)NCCO (stereo not given)	/	3.1	/	/	/	/	/
CNCC1Oc2c(NC(=O)C3CC3)cccc2C(=O)N(C(C)CO)CC1C (stereo not given)	/	-4.8	/	/	/	/	/
COc1ccc(CNC(=O)CC(C)S(=O)(=O)c2ccc3c(c2)NC(=O)CO3)cc1 (stereo not given)	3.8	10.3	0.9	3.9	3.3	/	/
N#Cc1nc(-c2ccc(F)cc2)oc1NCc1ccco1	70.7*	5.1	6.4	6.2	1.7	106.6*	73.3*

Screens: PubChem BioAssay, several laboratories
